{"source": "ChEMBL document CHEMBL1157539", "about": "“Thousands of chemical starting points for antimalarial lead identification” (Nature, 2010)", "format_in_all_cases": "functional", "key": {"Plasmodium falciparum [1]": {"tested_on": "Plasmodium falciparum", "assay": "GSK_TCMDC: Inhibition of Plasmodium falciparum 3D7 in whole red blood cells, using parasite LDH activity as an index of growth. Test compounds present at 2uM"}, "Plasmodium falciparum [2]": {"tested_on": "Plasmodium falciparum", "assay": "GSK_TCMDC: Inhibition of Plasmodium falciparum Dd2 in whole red blood cells, using parasite LDH activity as an index of growth. Test compounds present at 2uM"}, "HepG2": {"tested_on": "HepG2", "assay": "GSK_TCMDC: Percent inhibition of human HepG2 cell line. Test compounds present at 10uM."}}, "data": [{"smiles": "CC(C)Cn1ccc2c3c(N)nc(N)nc3ccc21", "values": [{"measurement": "Inhibition", "setting": "Plasmodium falciparum [1]", "value": 96, "unit": "%"}, {"measurement": "Inhibition", "setting": "Plasmodium falciparum [2]", "value": 96, "unit": "%"}]}, {"smiles": "CCCOc1cc2c(cc1OCCC)C(C=Cc1ccc(Cl)cc1Cl)=NC(C)C2.Cl", "note": "(stereo unspecified)", "values": [{"measurement": "Inhibition", "setting": "Plasmodium falciparum [1]", "value": 90, "unit": "%"}, {"measurement": "Inhibition", "setting": "Plasmodium falciparum [2]", "value": 75, "unit": "%"}]}, {"smiles": "Cl.Nc1nc(N)c2c(n1)CCc1cc(Br)ccc1-2", "values": [{"measurement": "Inhibition", "setting": "Plasmodium falciparum [1]", "value": 87, "unit": "%"}, {"measurement": "Inhibition", "setting": "Plasmodium falciparum [2]", "value": 4, "unit": "%"}]}, {"smiles": "Nc1nc(N)c2c(Sc3ccc(F)cc3)cccc2n1", "values": [{"measurement": "Inhibition", "setting": "Plasmodium falciparum [1]", "value": 88, "unit": "%"}, {"measurement": "Inhibition", "setting": "Plasmodium falciparum [2]", "value": 0, "unit": "%"}]}, {"smiles": "Cl.c1ccc2c(CNCCCN3CCN(CCCNCc4c5ccccc5cc5ccccc45)CC3)c3ccccc3cc2c1", "values": [{"measurement": "Inhibition", "setting": "Plasmodium falciparum [1]", "value": 100, "unit": "%"}, {"measurement": "Inhibition", "setting": "Plasmodium falciparum [2]", "value": 100, "unit": "%"}]}, {"smiles": "CCCCN(CCCC)Cc1cc(N(C)c2ccc([N+](=O)[O-])cn2)ccc1O.O=C(O)C(=O)O", "values": [{"measurement": "Inhibition", "setting": "Plasmodium falciparum [1]", "value": 98, "unit": "%"}, {"measurement": "Inhibition", "setting": "Plasmodium falciparum [2]", "value": 98, "unit": "%"}]}, {"smiles": "CC(C)n1c(C(C)(C)C)cc2c3c(N)nc(N)nc3ccc21", "values": [{"measurement": "Inhibition", "setting": "Plasmodium falciparum [1]", "value": 100, "unit": "%"}, {"measurement": "Inhibition", "setting": "Plasmodium falciparum [2]", "value": 99, "unit": "%"}]}, {"smiles": "CCS(=O)(=O)O.N=C(N)NC(=O)Nc1ccc(Cl)c([N+](=O)[O-])c1", "values": [{"measurement": "Inhibition", "setting": "Plasmodium falciparum [1]", "value": 97, "unit": "%"}, {"measurement": "Inhibition", "setting": "Plasmodium falciparum [2]", "value": 9, "unit": "%"}]}, {"smiles": "CCCCCCn1ccc2c3c(N)nc(N)nc3ccc21", "values": [{"measurement": "Inhibition", "setting": "Plasmodium falciparum [1]", "value": 99, "unit": "%"}, {"measurement": "Inhibition", "setting": "Plasmodium falciparum [2]", "value": 91, "unit": "%"}]}, {"smiles": "O=C(NCCN1CCCC1)c1cccc(-c2ccc(-c3nc4ccccc4[nH]3)s2)c1", "values": [{"measurement": "Inhibition", "setting": "Plasmodium falciparum [1]", "value": 96, "unit": "%"}, {"measurement": "Inhibition", "setting": "Plasmodium falciparum [2]", "value": 13, "unit": "%"}, {"measurement": "Inhibition", "setting": "HepG2", "value": 27, "unit": "%"}]}]}
